Inconclusive results are not listed. Calls of active or inactive are those of the source. The call rests on the fitted dose curve; in most records, active means well fitted curve in the direction sought with a large enough effect; inconclusive means small, poorly fitted or top-dose-only effect, or another doubt; inactive means no such curve, though single readings can be large; an effect the other way counts as inactive or inconclusive.

The nature of one test: Tertiary RLuc qRT-PCR qHTS assay for Zika virus inhibitors (AID 1347169). Further: nearly all actives have a fitted effect of over 55% in size. Further: potency means the concentration at half of the fitted maximal effect. On activity change, negative = inhibition: top concentration of the series differs between compounds; on the % scale 0 is the no-effect control and ±100 the full control effect. As to conditions: infected Vero cells, reporter luminescence, 48-72 h; series mostly up to 89.2 µM; activity change, negative = inhibition: at the top concentration. An excerpt:
Avindra Nath, Ph.D., National Institute of Neurological Disorders and Stroke (NINDS), Bethesda, MD
Radhakrishnan Padmanabhan, Ph.D., Georgetown University (GU), Washington D.C.
Zika Virus causes congenital defects, including microcephaly and is associated with Guillain-Barre syndrome, eningoencephalitis and myelitis in infected adult. […] Using a target-based approach, we hope to establish a screening paradigm to uncover novel, cell-active NS2B-NS3 protease (Zika Virus) specific inhibitors from NCATS' collection of small molecules using qHTS.
Four assay panel was created to identify potential Zika Virus inhibitors. Namely, (1) GU unlinked NS2B-NS3 AMC tagged protease qHTS, (2) GU unlinked NS2B-NS3 Rhodamine tagged protease qHTS, (3) NINDS linked NS2B-NS3 AMC tagged protease qHTS, (4) NINDS linked NS2B-NS3 Rhodamine tagged protease qHTS. Identified inhibitors were re-acquired and tested against secondary confirmatory, orthogonal, and counterscreens to exclude nonspecific inhibition.
Early Translation Branch (ETB)
National Center for Advancing Translational Sciences (NCATS), Rockville, MD
National Institute of Health (NIH), Bethesda, Maryland
1536-well recombinant virus ZIKV-RLuc (Cambodian) Assay:
For a follow-up assay, we adapted a high throughput orthogonal assay in 1536-well plate format to use the recombinant virus ZIKV-RLuc, in Vero cells. Briefly, three microL of Vero cells derived from a green monkey cell line, were dispensed Multidrop Dispenser into a solid bottom white 1,536-well plate at a concentration of 1,000 cells per well. The plate was incubated overnight in a CO2 incubator at 37 degrees C. Compounds were delivered as a 23 nL DMSO solution by Kalypsys pintool transfer. Following compound transfer, 2 microL of ZIKV-RLuc was added at an MOI of 1-2 and incubated in a CO2 incubator for 48-72 hrs at 37 degrees C. After sufficient incubation of infected cells in test plates, live cell Renilla luciferase substrate (Promega) was added. The luminescence signal was measured after 1-1.5 hrs exposure to substrate in ViewLux reader.
Background: In qPCR the cycle at which signal appears reflects the starting amount.
As for `O=C(Nc1cc(C(F)(F)F)cc(C(F)(F)F)c1)c1cc(Cl)ccc1O`, the Potency was 0.415 µM (active). Same read-out and setting: then `COc1cc2c(cc1-c1c(C)noc1C)ncc1[nH]c(=O)n([C@H](C)c3ccccn3)c12`, with 0.37 µM (active); and `O=C(O)Cn1nnc(-c2cc(N3CCC(Oc4cc(F)ccc4Br)CC3)no2)n1`, with 1.17 µM (active). Take `CC(C)c1ccccc1Cc1cc(C(=O)Nc2ccc(S(=O)(=O)c3ccccc3C(C)(C)C)cc2)c(O)c(O)c1O`: the “activity change, negative = inhibition” value was -15.4% (inactive).

The nature of a further test: qHTS to identify inhibitors of the type 1 interferon - major histocompatibility complex class I in skeletal muscle: primary screen against the NCATS Pharmaceutical Collection (AID 1347407).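 Further: luminescence of HiBiT knocked into endogenous HLA-B as interferon-induced MHC class I level; on the % scale 0 is the no-effect control and ±100 the full control effect.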 As to conditions: human skeletal muscle cells, IFN-b-induced MHC-I HiBiT luminescence, 24 h; series mostly up to 45.9 µM; activity change, negative = inhibition: at the top concentration. Put shortly: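 Compounds […] were added to CRISPR-engineered HLA-B-HiBiT C25cl48 human myoblasts with 4.0 ng/ml IFN-beta. After 24 hrs at 37 C, cells were lysed and HiBiT luminescence measured.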
In general terms: Quantitative high-throughput screening tests each substance at several concentrations.
As to `COc1cc(C(=O)NS(=O)(=O)c2ccccc2C)ccc1Cc1cn(C)c2ccc(NC(=O)OC3CCCC3)cc12`, the “activity change, negative = inhibition” value is -3.54% (inactive). For the compound `CC(=O)SC[C@@H](C)C(=O)N1CCC[C@H]1C(=O)N[C@@H](Cc1ccccc1)C(=O)O`, the “activity change, negative = inhibition” value is 10.1% (inactive).

As for `Cc1nc2ccc(CN(C)c3ccc(C(=O)N[C@@H](CCC(=O)O)C(=O)O)s3)cc2c(=O)[nH]1`, the “activity change, negative = inhibition” value was -7.92% (inactive).

The next test is described as follows: qHTS to identify inhibitors of the type 1 interferon - major histocompatibility complex class I in skeletal muscle: primary screen against the NCATS Mechanism Interrogation Plate v5.0 (MIPE) Libary (AID 1347411). Further: nearly all actives have a fitted effect of over 65% in size. Further: potency means the concentration at half of the fitted maximal effect.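 On activity change, negative = inhibition: plate controls were vehicle for no effect and reference inhibitor for full effect.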 As to conditions: iHSKM cells + IFN-b, HiBiT-tagged MHC-I luminescence, 24 h; series mostly up to 45.8 µM; activity change, negative = inhibition: at the top concentration. An outline of the steps:
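Immortalized human C25cl48 myoblasts with HiBit knocked into endogenous HLA-B*08:01 were stimulated with 4.0 ng/ml IFN-beta and exposed to compounds (11-point 1:3 titration, top 46 uM final) for 24 hrs at 37 C; HiBiT lytic luminescence measured.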
As for `c1cc(-c2cnn3cc(-c4ccc(OCCN5CCCCC5)cc4)cnc23)ccn1`, the Potency is 10.4 µM (active). On to `C=CC(=O)Nc1cc2c(Nc3ccc(F)c(Cl)c3)ncnc2cc1OCCCN1CCOCC1`, for which the Potency was 11.7 µM (active). In the case of `CC(=O)OCC(=O)[C@@]1(O)[C@H](C)C[C@H]2[C@@H]3C=C(C)C4=Cc5c(cnn5-c5ccccc5)C[C@]4(C)[C@@H]3[C@@H](O)C[C@@]21C`, the “activity change, negative = inhibition” value is 3.21% (inactive). `CCS(=O)(=O)c1cccc(-c2cc(C(=O)NC3CCN(C)CC3)c(C)c3[nH]c4ncc(C)cc4c23)c1`: the Potency is 1.86 µM (active). With `COc1cc2c(Oc3ccc4[nH]c(C)cc4c3F)ncnc2cc1OCCCN1CCCC1`, the Potency was 20.8 µM (active).

Turning to `CC(C)c1nn(-c2c(Cl)cccc2Cl)c2nc(Cc3ccc(OCCO)cc3)[nH]c(=O)c12`, the Potency is 0.0294 µM (active). For `N#CCNC(=O)c1ccc(-c2ccnc(Nc3ccc(N4CCOCC4)cc3)n2)cc1`, the Potency is 11.7 µM (active). For `CNC(=O)CN1CCC(Oc2cc3c(Nc4cccc(Cl)c4F)ncnc3cc2OC)CC1`, the “activity change, negative = inhibition” value was -4.22% (inactive). Turning to `CN1CC[C@@H](c2c(O)cc(O)c3c(=O)cc(-c4ccccc4Cl)oc23)[C@@H](O)C1`, the Potency was 0.739 µM (active). In the case of `Cc1ccc(NC(=O)C2(c3ccc4c(c3)OC(F)(F)O4)CC2)nc1-c1cccc(C(=O)O)c1`, the “activity change, negative = inhibition” value was -16.4% (inactive). Take `COc1cc(C(=O)NS(=O)(=O)c2ccccc2C)ccc1Cc1cn(C)c2ccc(NC(=O)OC3CCCC3)cc12`: the “activity change, negative = inhibition” value is 6.98% (inactive). For the compound `CC(C)C[C@H](NC(=O)CNC(=O)c1cc(Cl)ccc1Cl)B(O)O`, the Potency was 0.104 µM (active).

Turning to `CC(=O)SC[C@@H](C)C(=O)N1CCC[C@H]1C(=O)N[C@@H](Cc1ccccc1)C(=O)O`, the “activity change, negative = inhibition” value was 11% (inactive). As to `CCN(CC)CCCCNc1ncc2cc(-c3cc(OC)cc(OC)c3)c(NC(=O)NC(C)(C)C)nc2n1`, the Potency is 29.4 µM (active).

Turning to `O=C(NCCCNc1nc(Nc2cccc(NC(=O)N3CCCC3)c2)ncc1I)c1cccs1`, the “activity change, negative = inhibition” value is -6.08% (inactive). As to `CCN1CCN(CC(=O)Nc2ccc(-c3cccc4c(=O)cc(N5CCOCC5)oc34)c3sc4ccccc4c23)CC1`, the “activity change, negative = inhibition” value is 4.22% [at 15.5 µM] (inactive). In the case of `CC[C@@]1(O)C(=O)OCc2c1cc1n(c2=O)Cc2cc3cc(O)ccc3nc2-1`, the Potency is 3.3 µM (active). With `Nc1nc(NCCNc2ncc(-n3ccnc3)c(-c3ccc(Cl)cc3Cl)n2)ccc1[N+](=O)[O-]`, the Potency was 14.7 µM (active). For the compound `Cc1c(C)n(Cc2ccc(-c3ccccc3C(=O)O)cc2)c2ccc(C(=O)N[C@@H](C)c3ccc([N+](=O)[O-])cc3)cc12`, the “activity change, negative = inhibition” value was -22.5% (inactive). In the case of `O=C(O)Cn1nnc(-c2cc(N3CCC(Oc4cc(F)ccc4Br)CC3)no2)n1`, the “activity change, negative = inhibition” value was -18.1% (inactive). With `CC(C)(C)c1cc(NC(=O)Nc2ccc(-c3cn4c(n3)sc3cc(OCCN5CCOCC5)ccc34)cc2)no1`, the “activity change, negative = inhibition” value is -4.21% (inactive).

With `CC[C@H](CO)Nc1nc(NCc2ccccc2)c2ncn(C(C)C)c2n1`, the Potency was 29.4 µM (active). On to `Cc1nc2ccc(CN(C)c3ccc(C(=O)N[C@@H](CCC(=O)O)C(=O)O)s3)cc2c(=O)[nH]1`, for which the “activity change, negative = inhibition” value is 14% (inactive). Still for that read-out and setting: then `CCCNC(=O)Nc1ccc(Oc2ncnc3cc(OC)c(OC)cc23)cc1Cl`, with -6.63% (inactive). Turning to `CC(C)CC(=O)Nc1n[nH]c2c1CN(C(=O)C1CCN(C)CC1)C2(C)C`, the Potency was 1.04 µM (active).
